# Where a name gives a salt, the structure may show the parent alone. Unmarked numbers belong to inactive results.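 Rule for the calls: for the amine columns active = adjusted P below 0.05 in both replicates with a change the same way and a mean fold change under 0.8 or over 1.25; inactive = the rest.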
# Test system: Ruminococcus gnavus DSM 108212
# Assay: fold change of Tryptamine concentration vs plate DMSO controls (fold change (ratio)); higher = more amine produced, active = hit call of the paper (significant change in both replicates, either direction)
# Conditions: incubation time: 27 h, anaerobic, 37 °C
# Outline: (§1)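 Anaerobic mGAM cultures of four gut bacterial strains were grown at 37 °C for 27 h in 80 µL wells, starting at OD 0.1 before 1:1 dilution. Compounds were at 20 µM final (sweeteners 50 µM). Whole cultures were extracted with cold acetonitrile/methanol containing 0.1% formic acid and centrifuged. Amines were quantified by LC–triple-quadrupole MS (dynamic MRM) against external calibration curves and drift-corrected within batch. Each value is the fold change versus plate DMSO controls, averaged over 2 biological replicates.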
row,Structure (SMILES),fold change of Tryptamine concentration
1,CC#CCn1c(N2CCC[C@@H](N)C2)nc2c1c(=O)n(Cc1nc(C)c3ccccc3n1)c(=O)n2C [Linagliptin] (20 µM),1.02
2,CCOc1ccc2c(c1)C(C)=CC(C)(C)N2 [Ethoxyquin] (20 µM),0.854
3,Cn1c(=O)c2c(ncn2C)n(C)c1=O [Caffeine] (20 µM),1.06
4,C[C@]12CC[C@@H]3c4ccc(O)cc4CC[C@H]3[C@@H]1CC[C@@H]2O [Estradiol-17 beta] (20 µM),1.04
5,CC(=O)OCC(=O)[C@@]12OC3(CCCC3)O[C@@H]1C[C@H]1[C@@H]3CCC4=CC(=O)C=C[C@]4(C)[C@@]3(F)[C@@H](O)C[C@@]12C [Amcinonide] (20 µM),1.05
6,OCCN1CCN(CCCN2c3ccccc3C=Cc3ccccc32)CC1 [Opipramol dihydrochloride] (20 µM),1.02
7,CC(C)[N+](C)(CCOC(=O)C1c2ccccc2Oc2ccccc21)C(C)C [Propantheline bromide] (20 µM),0.96
8,C[C@H](O)[C@H](O)[C@H]1CNc2[nH]c(N)nc(=O)c2N1 [Sapropterin dihydrochloride] (20 µM),0.945
9,CCN(CC)CCNC(=O)c1cc(S(C)(=O)=O)ccc1OC [Tiapride hydrochloride] (20 µM),1
10,CNCCCN1c2ccccc2CCc2ccccc21 [Desipramine hydrochloride] (20 µM),0.946
11,COc1ccccc1OCC(O)CN1CCN(CC(=O)Nc2c(C)cccc2C)CC1 (stereo not drawn) [Ranolazine] (20 µM),1.03
12,CC(=O)c1ccc2c(c1)N(CCCN1CCC(CCO)CC1)c1ccccc1S2 [Piperacetazine] (20 µM),1.17
13,Cn1cc(C(=O)Nc2ccc(F)cc2-c2ccc(Cl)c(Cl)c2)c(C(F)F)n1 (20 µM),0.907
14,Nc1nc(=O)[nH]cc1F [Flucytosine] (20 µM),0.987
15,O=c1oc2cc(O)ccc2s1 [Tioxolone] (20 µM),0.987
16,CCN1C(=O)NC(c2ccccc2)C1=O (stereo not drawn) [Ethotoin] (20 µM),0.879
17,C=C1/C(=C\C=C2/CCC[C@]3(C)[C@@H]([C@H](C)/C=C/[C@@H](O)C4CC4)CC[C@@H]23)C[C@@H](O)C[C@@H]1O [Calcipotriene] (20 µM),1.01
18,COc1ccc([C@@H]2Sc3ccccc3N(CCN(C)C)C(=O)[C@@H]2OC(C)=O)cc1 [Diltiazem hydrochloride] (20 µM),1.01
19,N#Cc1ccc(C(c2ccc(C#N)cc2)n2cncn2)cc1 [Letrozole] (20 µM),1.01
20,Clc1ccc(CSC(Cn2ccnc2)c2ccc(Cl)cc2Cl)cc1 (stereo not drawn) [Sulconazole nitrate] (20 µM),0.434 (active)
21,NC(=O)c1ncn([C@@H]2O[C@H](CO)[C@@H](O)[C@H]2O)n1 [Ribavirin] (20 µM),0.994
22,CC(C)NCC(O)c1cc(O)cc(O)c1 (stereo not drawn) [Metaproterenol sulfate] (20 µM),0.957
23,Cc1ccccc1C(=O)Nc1ccc(C(=O)N2CCCC(O)c3cc(Cl)ccc32)c(C)c1 (stereo not drawn) [Tolvaptan] (20 µM),0.964
24,CC(C)(C)NC(=O)[C@H]1CC[C@H]2[C@@H]3CC[C@H]4NC(=O)C=C[C@]4(C)[C@H]3CC[C@]12C [Finasteride] (20 µM),1.06
25,O=c1n(CCCN2CCN(c3cccc(Cl)c3)CC2)nc2ccccn12 [Trazodone hydrochloride] (20 µM),0.809
26,NNc1nncc2ccccc12 [Hydralazine hydrochloride] (20 µM),1.03
27,CN(C/C=C/c1ccccc1)Cc1cccc2ccccc12 [Naftifine hydrochloride] (20 µM),0.941
28,N=c1nc(N2CCCCC2)cc(N)n1O [Minoxidil] (20 µM),1.01
29,C=CC[C@@H]1/C=C(\C)C[C@H](C)C[C@H](OC)[C@H]2O[C@@](O)(C(=O)C(=O)N3CCCC[C@H]3C(=O)O[C@H](/C(C)=C/[C@@H]3CC[C@@H](O)[C@H](OC)C3)[C@H](C)[C@@H](O)CC1=O)[C@H](C)C[C@@H]2OC [Tacrolimus Monohydrate] (20 µM),1.01

# Test system: Escherichia coli IAI1
# Assay: fold change of Putrescine concentration vs plate DMSO controls (fold change (ratio)); higher = more amine produced, active = hit call of the paper (significant change in both replicates, either direction)
# Conditions: incubation time: 27 h, anaerobic, 37 °C
# Outline: as §1
row,Structure (SMILES),fold change of Putrescine concentration
1,CN(C(=O)CN(CCO)CC(=O)N(C)C(C)(C)Cc1ccccc1)C(C)(C)Cc1ccccc1 [Oxethazaine] (20 µM),1.1
2,CCCCC(CC)CN1C(=O)[C@@H]2[C@H](C1=O)[C@@H]1C=C[C@H]2C1 (mixture of isomers) (20 µM),0.993
3,CC(=O)OCC1=C(C(=O)O)N2C(=O)[C@@H](NC(=O)Cc3cccs3)[C@H]2SC1 [Cephalothin sodium salt] (20 µM),1.17
4,Cc1cc(CC(=O)O)n(C)c1C(=O)c1ccc(Cl)cc1 [Zomepirac sodium salt] (20 µM),1.04
5,CC(CNC1CCCCC1)OC(=O)c1ccccc1 (stereo not drawn) [Hexylcaine hydrochloride] (20 µM),1
6,CC(C)n1c(/C=C/C(O)CC(O)CC(=O)O)c(-c2ccc(F)cc2)c2ccccc21 (stereo not drawn) [Fluvastatin sodium salt] (20 µM),1.02
7,CCCc1cc(=O)[nH]c(=S)[nH]1 [Propylthiouracil] (20 µM),1.05
8,CC(=O)Nc1ccc(OCC(O)CNC(C)C)cc1 (stereo not drawn) [Practolol] (20 µM),1.04
9,C[C@@H]1O[C@@H](O[C@H]2[C@H](Oc3cc(O)c(C(=O)CCc4ccc(O)cc4)c(O)c3)O[C@H](CO)[C@@H](O)[C@@H]2O)[C@H](O)[C@H](O)[C@H]1O [Naringin Dihydrochalcone] (50 µM),0.983
10,Nc1cc(-c2ccncc2)c[nH]c1=O [Amrinone] (20 µM),1.02
11,CC#CCn1c(N2CCC[C@@H](N)C2)nc2c1c(=O)n(Cc1nc(C)c3ccccc3n1)c(=O)n2C [Linagliptin] (20 µM),1.01
12,CCOc1ccc2c(c1)C(C)=CC(C)(C)N2 [Ethoxyquin] (20 µM),1
13,Cn1c(=O)c2c(ncn2C)n(C)c1=O [Caffeine] (20 µM),0.987
14,C[C@]12CC[C@@H]3c4ccc(O)cc4CC[C@H]3[C@@H]1CC[C@@H]2O [Estradiol-17 beta] (20 µM),0.989
15,CC(=O)OCC(=O)[C@@]12OC3(CCCC3)O[C@@H]1C[C@H]1[C@@H]3CCC4=CC(=O)C=C[C@]4(C)[C@@]3(F)[C@@H](O)C[C@@]12C [Amcinonide] (20 µM),1.02
16,OCCN1CCN(CCCN2c3ccccc3C=Cc3ccccc32)CC1 [Opipramol dihydrochloride] (20 µM),0.888
17,CC(C)[N+](C)(CCOC(=O)C1c2ccccc2Oc2ccccc21)C(C)C [Propantheline bromide] (20 µM),1.02

row,Structure (SMILES),fold change of Putrescine concentration
1,C[C@H](O)[C@H](O)[C@H]1CNc2[nH]c(N)nc(=O)c2N1 [Sapropterin dihydrochloride] (20 µM),1.01
2,CCN(CC)CCNC(=O)c1cc(S(C)(=O)=O)ccc1OC [Tiapride hydrochloride] (20 µM),1.01
3,CNCCCN1c2ccccc2CCc2ccccc21 [Desipramine hydrochloride] (20 µM),1.01
4,COc1ccccc1OCC(O)CN1CCN(CC(=O)Nc2c(C)cccc2C)CC1 (stereo not drawn) [Ranolazine] (20 µM),0.997
5,CC(=O)c1ccc2c(c1)N(CCCN1CCC(CCO)CC1)c1ccccc1S2 [Piperacetazine] (20 µM),0.95
6,Cn1cc(C(=O)Nc2ccc(F)cc2-c2ccc(Cl)c(Cl)c2)c(C(F)F)n1 (20 µM),1.01
7,Nc1nc(=O)[nH]cc1F [Flucytosine] (20 µM),0.875
8,O=c1oc2cc(O)ccc2s1 [Tioxolone] (20 µM),1.02
9,CCN1C(=O)NC(c2ccccc2)C1=O (stereo not drawn) [Ethotoin] (20 µM),0.991
10,C=C1/C(=C\C=C2/CCC[C@]3(C)[C@@H]([C@H](C)/C=C/[C@@H](O)C4CC4)CC[C@@H]23)C[C@@H](O)C[C@@H]1O [Calcipotriene] (20 µM),1.01
11,COc1ccc([C@@H]2Sc3ccccc3N(CCN(C)C)C(=O)[C@@H]2OC(C)=O)cc1 [Diltiazem hydrochloride] (20 µM),0.982
12,N#Cc1ccc(C(c2ccc(C#N)cc2)n2cncn2)cc1 [Letrozole] (20 µM),1.03
13,Clc1ccc(CSC(Cn2ccnc2)c2ccc(Cl)cc2Cl)cc1 (stereo not drawn) [Sulconazole nitrate] (20 µM),0.922
14,NC(=O)c1ncn([C@@H]2O[C@H](CO)[C@@H](O)[C@H]2O)n1 [Ribavirin] (20 µM),0.781
15,CC(C)NCC(O)c1cc(O)cc(O)c1 (stereo not drawn) [Metaproterenol sulfate] (20 µM),1.03
16,Cc1ccccc1C(=O)Nc1ccc(C(=O)N2CCCC(O)c3cc(Cl)ccc32)c(C)c1 (stereo not drawn) [Tolvaptan] (20 µM),0.955
17,CC(C)(C)NC(=O)[C@H]1CC[C@H]2[C@@H]3CC[C@H]4NC(=O)C=C[C@]4(C)[C@H]3CC[C@]12C [Finasteride] (20 µM),0.983

# Reference: the supplement of paper PMC12494721
